# Results: PubChem BioAssay AID588342 (National Center for Advancing Translational Sciences (NCATS), 2011)
# Among all 360,000 compounds or so, about 25,000 (6.9%) were called active. Inconclusive results (about 9%) are left out. The list comes from a sample in which actives are over-represented; it also holds similar structures and randomly drawn compounds. Entries that show only a call come without a potency. Values without a mark were called inactive. The call rests on the fitted dose curve; in most records, active means well fitted inhibition curve with a large enough effect; inconclusive means small, poorly fitted or top-dose-only effect; inactive means flat fitted curve, though single readings scatter.
# Molecular target: Luciferin 4-monooxygenase (Photinus pyralis) (UniProt P08659)
# Test: qHTS profiling assay for firefly luciferase inhibitor/activator using purifed enzyme and Km concentrations of substrates (counterscreen for miR-21 project); further: nearly all actives have a fitted effect of over 55% in size
# Details: purified FLuc, luminescence inhibition; series mostly up to 57.5 µM
# In short: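 Purified P. pyralis luciferase, 10 nM final, with Km-level 10 uM D-luciferin and 10 uM ATP in 50 mM Tris acetate pH 7.5, 10 mM Mg acetate, 0.01% Tween-20, 0.05% BSA; 6-point qHTS titration about 60 µM downward; luminescence read.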
# Potency means the concentration at half of the fitted maximal effect.
# Chain of Luciferin 4-monooxygenase (Photinus pyralis) (P08659 whole entry, looked up): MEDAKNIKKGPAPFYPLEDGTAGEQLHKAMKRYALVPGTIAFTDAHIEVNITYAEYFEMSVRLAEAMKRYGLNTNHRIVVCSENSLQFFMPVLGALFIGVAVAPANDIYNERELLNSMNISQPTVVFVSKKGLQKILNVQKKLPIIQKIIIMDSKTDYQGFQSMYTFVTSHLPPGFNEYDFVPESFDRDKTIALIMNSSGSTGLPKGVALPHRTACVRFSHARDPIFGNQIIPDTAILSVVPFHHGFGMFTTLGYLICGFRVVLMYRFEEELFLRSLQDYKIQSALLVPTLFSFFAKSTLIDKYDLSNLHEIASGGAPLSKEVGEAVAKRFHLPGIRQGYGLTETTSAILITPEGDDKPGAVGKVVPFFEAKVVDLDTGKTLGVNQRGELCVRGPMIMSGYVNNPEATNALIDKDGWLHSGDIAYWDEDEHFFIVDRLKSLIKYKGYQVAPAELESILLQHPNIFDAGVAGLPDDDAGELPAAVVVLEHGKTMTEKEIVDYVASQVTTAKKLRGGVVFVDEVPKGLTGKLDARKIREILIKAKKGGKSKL
SMILES,Potency,"activity change, negative = inhibition"
Cc1ccc(-c2nnc(SCC(=O)NCc3ccccc3)nc2-c2ccc(C)cc2)cc1,inactive,–
N#Cc1ccc(OCC(=O)NC(=O)NC2CCS(=O)(=O)C2)cc1 (stereo not given),inactive,–
CN(C)c1ccc(NC(=S)N(CCc2ccccc2)C2CC(=O)N(c3c(Cl)cccc3Cl)C2=O)cc1 (stereo not given),inactive,–
CCC(=O)N1CCc2cc(Br)cc(S(=O)(=O)CCC(=O)N3CCN(c4ccc(F)cc4)CC3)c21,inactive,–
COc1ccc(/C=N/Nc2ccccc2C(=O)O)cc1,0.151 µM (active),–
Cc1ccc(C(=O)O/N=C(\N)c2ccccn2)cc1Cl,0.169 µM (active),–
COc1cccc(N2CCN(S(=O)(=O)c3ccc4c(c3)CCCN4C(C)=O)CC2)c1,inactive,–
O=C(CN1C(=O)NC2(CCCCCC2)C1=O)NCc1cccs1,inactive,–
Oc1ccc(/C=N/N(Cc2ccccc2)c2ccccc2)cc1,inactive,–
CN(C)c1ccnc2sc3c(=O)n(Cc4ccccc4)cnc3c12,inactive,–
CCN(CC)C(=O)Oc1ccc(OC(=O)N(CC)CC)cc1,inactive,–
Nc1nnc(SCC(=O)NCC(=O)Nc2ccc(F)c(F)c2F)s1,inactive,–
Cc1cccc(NC(=O)Nc2ccc3c(c2)OCO3)n1,2.69 µM (active),–
O=C(NC1=NCCS1)c1ccc(Cl)s1,23.9 µM (active),–
N/C(=N\OC(=O)N1c2ccccc2Sc2ccccc21)c1ccc(Br)cc1,inactive,–
Cn1c(NC(=O)c2ccccc2)nc2ccccc21,6.75 µM (active),–
Cc1cccc(OCCSc2nc3ccccc3n2CC(=O)N2CCCCC2)c1C,inactive,–
COc1cccc(CNC(=O)c2n[nH]c3ccccc23)c1,26.9 µM (active),–
c1cnc(N2CCN(c3ccc4ccccc4n3)CC2)nc1,5.36 µM (active),–
COc1cc(NC(=O)Cn2nc(-c3ccc(C)c(C)c3)ccc2=O)cc(OC)c1,inactive,–
CCOC(=O)C1CCN(C(=O)c2cccc(S(=O)(=O)N(CC)c3ccccc3)c2)CC1,inactive,–
C=CCNC(=O)COC(=O)CNC(=O)c1cc(Cl)cc([N+](=O)[O-])c1,inactive,–

SMILES,Potency,"activity change, negative = inhibition"
COc1ccc(-c2cc3ccc(OCc4nn[nH]n4)cc3oc2=O)cc1,1.69 µM (active),–
CCCN(CC(=O)Nc1ccccc1C)C(=O)c1ccc2[nH]c3c(c2c1)CC(C)CC3 (stereo not given),inactive,–
COc1cc(CN2CCC(C(N)=O)CC2)ccc1OCc1ccccc1,10.7 µM (active),–
Cc1cc(C(=O)N2CCN(c3ccccn3)CC2)c(C)o1,–,3.1% [at 2.3 µM]
COc1ccc(C(=O)/C=C/c2ccc(OC3CSC3)cc2)cc1,12 µM (active),–
COc1ccc(-n2c(C)cc(C(=O)COC(=O)c3cc(OC)c(OC)cc3NC(=O)c3cccs3)c2C)cc1,inactive,–
OC(CNCCc1ccc(Cl)cc1Cl)COc1ccccc1 (stereo not given),inactive,–
COCCNC(=O)C1CCN(S(=O)(=O)c2ccc3c(c2)OCCO3)CC1,inactive,–
N#CC(C(=O)c1ccc(S(=O)(=O)N2CCCCCC2)cc1)c1nc2ccccc2[nH]1 (stereo not given),inactive,–
COc1ccc(N2CCN(C(=O)c3ccc4c(Cl)c5c(nc4c3)CCCC5)CC2)cc1,inactive,–
Cc1ccc(C)c(OCCC(=O)Nc2cccc(S(=O)(=O)N3CCCC3)c2)c1,inactive,–
COc1cccc(NC(=O)CSc2nccn(-c3ccc4c(c3)OCCO4)c2=O)c1,inactive,–
Cc1ccc(Nc2c(-c3ccc(Cl)cc3)nc3sccn23)c(C)c1,inactive,–
COc1ccc(CNC(=O)c2cc3c(=O)[nH]c4ccc(C)cc4c3s2)c(OC)c1,inactive,–
CCn1nc(C(=O)Nc2ccc(N3CCOCC3)cc2)c2ccccc2c1=O,inactive,–
Cc1ccc(C(NC(=O)N2CCCC2)C(Cl)(Cl)Cl)cc1F (stereo not given),inactive,–
COc1ccc2c(c1)C=C(C(=O)NCc1cc(Br)ccc1OC)CO2,inactive,–
COc1ccc(C(F)(F)F)cc1NC(=O)c1sc2nc(-c3cccs3)ccc2c1N,inactive,–
Cc1ccc(S(=O)(=O)c2nc(-c3ccco3)oc2SCC(=O)Nc2ccc(F)cc2)cc1,inactive,–
C/C(=N\OC(=O)c1ccccc1)c1c(C)nc2cc(C)ccn12,inactive,–
N#C/C(=C\c1cccc(F)c1)c1nc(-c2cc3c(ccc4ccccc43)oc2=O)cs1,inactive,–
Cc1ccc(C)c(OCC(=O)NNC(=O)C2CCC2)c1,inactive,–

SMILES,Potency,"activity change, negative = inhibition"
Cc1cc(C)c([N+](=O)[O-])cc1-c1ccc(/C=N/NC(=O)c2nonc2N)o1,inactive,–
O=C(Nc1ncc([N+](=O)[O-])s1)C1COc2ccccc2O1 (stereo not given),21.3 µM (active),–
Cn1nnnc1SCCCNCc1ccc(Cl)cc1,inactive,–
COc1ccc(CNC(=O)c2cc3c(-c4ccccc4F)nn(C)c3s2)c(OC)c1,inactive,–
CN(C)CCn1c(=S)[nH]c2ccc(Cl)cc2c1=O,inactive,–
COc1ccc(-c2cc(=O)c3c(O)cc(O[C@@H]4O[C@H](CO[C@@H]5O[C@@H](C)[C@H](O)[C@@H](O)[C@H]5O)[C@@H](O)[C@H](O)[C@H]4O)cc3o2)cc1O,inactive,–
CSc1ncc(C(=O)Nc2ccc(C)cc2C)c(C)n1,inactive,–
CCCN1CCN(CCCNC(=O)Cn2nc(CC)n3c(cc4occc43)c2=O)CC1,inactive,–
O=Cc1c(Cl)cccc1Cl,inactive,–
COc1ccc2cc(-c3nc(Cl)c4c5c(sc4n3)CC(C)CC5)c(=O)oc2c1 (stereo not given),inactive,–
O=C(NCC1CCCO1)/C(=C\c1ccco1)NC(=O)c1ccccc1 (stereo not given),inactive,–
Cc1ccc2nc(C)c3c(c2c1)N(c1ccccc1)CC3,inactive,–
Cc1ccnc(NC(=O)c2ccco2)n1,inactive,–
CCOC(=O)C1CCN(c2ccc(C(=O)O)cc2[N+](=O)[O-])CC1,inactive,–
CCOC(=O)c1c(NC(=O)CCl)sc(C(=O)N(CC)CC)c1C,inactive,–
CCOc1ccc(N(C)S(=O)(=O)c2cc(-c3cnc(C)o3)ccc2OC)cc1,inactive,–
Cc1ccc(COC(=O)CN2C(=O)NC3(CCCC3)C2=O)cc1,inactive,–
CC(C)(C)OC(=O)N[C@H](C(=O)OC(C)(C)C)c1ccc(Br)cc1,inactive,–
CN1CCN(C(CNC(=O)c2ccccc2F)c2ccc3c(c2)OCO3)CC1 (stereo not given),inactive,–
COc1ccc(-c2nc3n(c2Br)CCC3)cc1,7.57 µM (active),–
COc1ccccc1C(=O)OCc1cc(=O)n2nc(-c3cccs3)sc2n1,inactive,–
